The supplement of paper PMC6953052
The full ranking holds about 1,700 compounds; the median of “fraction of GFP-LC3-positive cells (≥5 vesicles/cell)” is about 0.43, and the highest 2% start at about 0.81. Shown is part of a subset that was picked to be rich in the highest values.

These compounds were tested on CbCln3 Δex7/8/Δex7/8 GFP-LC3 cerebellar neuronal cells (assay: fraction of GFP-LC3-positive cells (≥5 vesicles/cell); higher = more autophagosome accumulation).
Method in brief: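 By pin transfer, ~50 nL of compound in DMSO went in duplicate into 384-well plates holding 2 × 10^3 wild-type or mutant CbCln3 cerebellar cells per well that stably express GFP-LC3, followed by 24 h at 33 °C. The final 30 min included Hoechst 33342 and LysoTracker Red, and then came 3.2% PFA fixation and 10× imaging of three fields per well. Each value gives the fraction of cells above a vesicle threshold, averaged across duplicates, with CellProfiler counting GFP-LC3 vesicles and out-of-focus images left out. The threshold is 5 or more vesicles per cell.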

Row | SMILES | fraction of GFP-LC3-positive cells
1 | CC(=O)N[C@@H](CC(C)C)C(=O)O [N-Acetyl-L-leucine] | 0.38
2 | COc1ccc2c(c1)c(CC(=O)OCC(=O)O)c(C)n2C(=O)c1ccc(Cl)cc1 [Acemetacin] | 0.361
3 | COc1ccc(CC(N)C(=O)N[C@H]2[C@@H](O)[C@H](n3cnc4c(N(C)C)ncnc43)O[C@@H]2CO)cc1 (some centres undefined) [puromycin] | 0.782
4 | CNc1ncnc2c1ncn2[C@@H]1O[C@H](CO)[C@@H](O)[C@H]1O [N6-methyladenosine] | 0.417
5 | COc1ccc(C[C@H](N)C(=O)N[C@H]2[C@@H](O)[C@H](n3cnc4c(N(C)C)ncnc43)O[C@@H]2CO)cc1.Cl.Cl [Puromycin dihydrochloride] | 0.937
6 | CCN(CC)CCCC(C)Nc1c2ccc(Cl)cc2nc2ccc(OC)cc12.Cl.Cl.O.O (centres undefined) [Quinacrine dihydrochloride dihydrate] | 0.866
7 | CCN(CC)CCCC(C)Nc1ccnc2cc(Cl)ccc12.O=P(O)(O)O.O=P(O)(O)O (centres undefined) [Chloroquine diphosphate] | 0.518
8 | CCN(CC)Cc1cc(Nc2ccnc3cc(Cl)ccc23)ccc1O.Cl.Cl.O.O [Amodiaquin dihydrochloride dihydrate] | 0.513
9 | NC1CONC1=O (stereo in doubt) [(S)-(-)-Cycloserine] | 0.414
10 | CNC(C)CCC=C(C)C.CNC(C)CCC=C(C)C.O=C(O)C(O)C(O)C(O)C(O)C(=O)O (centres undefined) [Isometheptene mucate] | 0.479
11 | Cc1c(N(C)C)c(=O)n(-c2ccccc2)n1C [Amidopyrine] | 0.504
12 | COc1ccc2cc1Oc1ccc(cc1)C[C@H]1c3cc(c(OC)cc3CCN1C)Oc1c(OC)c(OC)cc3c1[C@H](C2)N(C)CC3 [Tetrandrine] | 0.679
13 | COc1cc2c3cc1Oc1c(OC)c(OC)cc4c1[C@@H](Cc1ccc(OC(=O)c5ccc([N+](=O)[O-])cc5)c(c1)Oc1ccc(cc1)C[C@@H]3N(C)CC2)N(C)CC4 [E6 berbamine] | 0.834
14 | COc1ccc2cc1Oc1ccc(cc1)C[C@H]1c3cc(c(OC)cc3CCN1C)Oc1c(OC)c(OC)cc3c1[C@H](C2)N(C)CC3 | 0.746
15 | CN(C)CCN(Cc1ccc(Cl)cc1)c1ccccn1.Cl [Chloropyramine hydrochloride] | 0.566
16 | c1ccc(CN(CCN(Cc2ccccn2)Cc2ccccn2)Cc2ccccn2)nc1 | 0.952
17 | CNCCc1ccccn1.CS(=O)(=O)O.CS(=O)(=O)O [Betahistine mesylate] | 0.488
18 | CCc1cccc2c3c([nH]c12)C(CC)(CC(=O)O)OCC3 (centres undefined) [Etodolac] | 0.495
19 | CCc1cc(Cl)c(OC)c(C(=O)NC[C@@H]2CCCN2CC)c1O.Cl [S(-)Eticlopride hydrochloride] | 0.341
